Source: PubChem BioAssay (NCI)
Values joined by “and” are separate entries in the source; they are usually repeats but may differ in a detail not shown here. Equal values may be shown once. The panel holds about 83,000 compounds, 20% with a hit somewhere; the sample as a whole holds those more often.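 Testing used 96-well plates and a 48-hour single-concentration exposure. Example: -40 means 40% of the starting cells died.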 Active and inactive are the calls of the source. The calls were made as follows: active = growth percent below 10; inactive = the rest.

Experiments:
Assay in all cases: NCI-60 one-dose screen, 48 h (100 = growth as untreated, 0 = no growth, -100 = all killed)
Conditions in all cases: 10 µM unless noted
SR leukemia = test system: SR leukemia
RPMI-8226 leukemia = test system: RPMI-8226 leukemia
OVCAR-8 ovarian = test system: OVCAR-8 ovarian
OVCAR-5 ovarian = test system: OVCAR-5 ovarian
OVCAR-4 ovarian = test system: OVCAR-4 ovarian
SK-OV-3 ovarian = test system: SK-OV-3 ovarian
IGROV1 ovarian = test system: IGROV1 ovarian
OVCAR-3 ovarian = test system: OVCAR-3 ovarian
HS 578T breast = test system: HS 578T breast
NCI/ADR-RES ovarian = test system: NCI/ADR-RES ovarian
T-47D breast = test system: T-47D breast
BT-549 breast = test system: BT-549 breast
MDA-MB-435 melanoma = test system: MDA-MB-435 melanoma
SW-620 colon = test system: SW-620 colon
MCF7 breast = test system: MCF7 breast
HCT-116 colon = test system: HCT-116 colon
HCC-2998 colon = test system: HCC-2998 colon
KM12 colon = test system: KM12 colon

Measured: growth

COc1ccc(/C=N/NC(=O)CN2CCN(c3cc4c(cc3F)c(=O)c(C(=O)O)cn4C3CC3)CC2)cc1O
inactive: SR leukemia 80.2% | RPMI-8226 leukemia 92.3% | OVCAR-8 ovarian 95.1% | OVCAR-5 ovarian 108% | OVCAR-4 ovarian 108% | SK-OV-3 ovarian 108% | IGROV1 ovarian 95.5% | OVCAR-3 ovarian 103% | HS 578T breast 96.8% | NCI/ADR-RES ovarian 106% | T-47D breast 96.6% | BT-549 breast 107% | MDA-MB-435 melanoma 107% | SW-620 colon 102% | MCF7 breast 92.6% | HCT-116 colon 93.4% | HCC-2998 colon 99.2% | KM12 colon 102%

CNC(=O)c1cc(Oc2ccc3nc(NC(=O)Nc4ccc(C(F)(F)F)cc4)sc3c2)ccn1
inactive: SR leukemia 70.6% | RPMI-8226 leukemia 70.4% | OVCAR-8 ovarian 48.5% | OVCAR-5 ovarian 93.9% | OVCAR-4 ovarian 37.7% | SK-OV-3 ovarian 105% | IGROV1 ovarian 70.9% | OVCAR-3 ovarian 24% | HS 578T breast 30% | NCI/ADR-RES ovarian 58.4% | T-47D breast 44.8% | BT-549 breast 62.3% | MDA-MB-435 melanoma 40.9% | SW-620 colon 37.9% | MCF7 breast 42% | HCC-2998 colon 104% | KM12 colon 65%
active: HCT-116 colon 7.67%

COc1ccc(C(=O)c2ccc(OC)c(OC)c2OC)cc1
active: OVCAR-3 ovarian -22.8% and -39.4% | HS 578T breast -9.55% and -14.2% | MDA-MB-435 melanoma -14.6% and -29.5%
18% (inactive) and 3.38% (active): SK-OV-3 ovarian
18.5% (inactive) and -13.9% (active): NCI/ADR-RES ovarian
43.5% (inactive) and 8.36% (active): SR leukemia
inactive: RPMI-8226 leukemia 35.3% and 27.4% | OVCAR-8 ovarian 41.8% and 47.4% | OVCAR-5 ovarian 83.1% and 49.9% | OVCAR-4 ovarian 82.8% and 42.8% | IGROV1 ovarian 25.7% and 11.9% | T-47D breast 44.5% and 36.2% | BT-549 breast 71.9% and 50% | SW-620 colon 15.6% and 11.8% | MCF7 breast 25.4% and 16.5% | HCT-116 colon 30.5% and 26.3% | HCC-2998 colon 57.3% and 45.6% | KM12 colon 29.5% and 24.7%

NNCCc1ccccc1
inactive: SR leukemia 106% and 104% | RPMI-8226 leukemia 95.3% and 110% | OVCAR-8 ovarian 116% and 96.7% | OVCAR-5 ovarian 93.1% | OVCAR-4 ovarian 101% and 96.9% | SK-OV-3 ovarian 108% and 94.9% | IGROV1 ovarian 97.2% | OVCAR-3 ovarian 122% and 100% | HS 578T breast 116% and 94.1% | NCI/ADR-RES ovarian 104% and 91.4% | T-47D breast 106% and 95.2% | BT-549 breast 103% and 107% | MDA-MB-435 melanoma 109% and 97.2% | SW-620 colon 106% and 94.6% | MCF7 breast 98.5% and 86.6% | HCT-116 colon 103% and 93.5% | HCC-2998 colon 110% and 98.5% | KM12 colon 111% and 99.5%

C=C[C@]1(C)C=C2CC[C@@H]3C(C)(C)C(=O)CC[C@@]3(C)[C@@H]2CC1
inactive: SR leukemia 102% | RPMI-8226 leukemia 98.3% | OVCAR-8 ovarian 103% | OVCAR-5 ovarian 111% | OVCAR-4 ovarian 102% | SK-OV-3 ovarian 111% | IGROV1 ovarian 11.3% | OVCAR-3 ovarian 109% | HS 578T breast 104% | NCI/ADR-RES ovarian 110% | T-47D breast 105% | BT-549 breast 126% | MDA-MB-435 melanoma 101% | SW-620 colon 105% | MCF7 breast 101% | HCT-116 colon 103% | HCC-2998 colon 107% | KM12 colon 98.6%

CCOC(=O)n1cc(-c2nonc2-c2cn(C)c3ccc(OC)cc23)c2cc(F)ccc21
inactive: SR leukemia 79% | RPMI-8226 leukemia 74.5% | OVCAR-8 ovarian 75.7% | OVCAR-5 ovarian 62% | OVCAR-4 ovarian 75% | SK-OV-3 ovarian 81% | IGROV1 ovarian 73.2% | OVCAR-3 ovarian 87.4% | HS 578T breast 70.2% | NCI/ADR-RES ovarian 82.2% | T-47D breast 73% | BT-549 breast 86.9% | MDA-MB-435 melanoma 85.7% | SW-620 colon 80.5% | MCF7 breast 77.6% | HCT-116 colon 77.3% | HCC-2998 colon 91.9% | KM12 colon 77.7%

CN(C)CCCn1c2nc(=O)[nH]c(=O)c-2nc2cc(Cl)c(Cl)cc21
active: OVCAR-3 ovarian -20.9% | MCF7 breast 4.93% | HCT-116 colon -18.5%
inactive: SR leukemia 83.7% | RPMI-8226 leukemia 73.6% | OVCAR-8 ovarian 50% | OVCAR-5 ovarian 125% | OVCAR-4 ovarian 81.8% | SK-OV-3 ovarian 109% | IGROV1 ovarian 54% | HS 578T breast 106% | NCI/ADR-RES ovarian 85.9% | T-47D breast 34.8% | BT-549 breast 113% | MDA-MB-435 melanoma 106% | SW-620 colon 13.6% | HCC-2998 colon 91.6% | KM12 colon 57.5%

C#CCOc1cccc(Nc2ncc3ncn(C4CCN(C(=O)CCl)C4)c3n2)c1 (stereo unspecified)
active: SR leukemia -1.16% [6.25 µM] | IGROV1 ovarian 1% [6.25 µM] | OVCAR-3 ovarian -6.2% [6.25 µM] | T-47D breast -10.5% [6.25 µM] | SW-620 colon -41.4% [6.25 µM] | MCF7 breast 8.03% [6.25 µM] | HCT-116 colon 0.194% [6.25 µM]
inactive: RPMI-8226 leukemia 44.1% [6.25 µM] | OVCAR-8 ovarian 51.7% [6.25 µM] | OVCAR-5 ovarian 53.3% [6.25 µM] | OVCAR-4 ovarian 36.3% [6.25 µM] | SK-OV-3 ovarian 73.4% [6.25 µM] | HS 578T breast 82.2% [6.25 µM] | NCI/ADR-RES ovarian 78% [6.25 µM] | BT-549 breast 29.3% [6.25 µM] | MDA-MB-435 melanoma 35.2% [6.25 µM] | HCC-2998 colon 74.9% [6.25 µM] | KM12 colon 87.5% [6.25 µM]

COc1ccc(-c2nnc3n(C)c(=O)c4ccccc4n23)cc1O
inactive: SR leukemia 21.4% | RPMI-8226 leukemia 15.9% | OVCAR-8 ovarian 25.2% | OVCAR-5 ovarian 66% | OVCAR-4 ovarian 53.6% | SK-OV-3 ovarian 14.9% | IGROV1 ovarian 55.7% | HS 578T breast 29.5% | NCI/ADR-RES ovarian 15.5% | T-47D breast 30.2% | BT-549 breast 41.4% | SW-620 colon 23.9% | MCF7 breast 18.2% | HCT-116 colon 13.1% | HCC-2998 colon 33.7% | KM12 colon 24.2%
active: OVCAR-3 ovarian 0.325% | MDA-MB-435 melanoma -40.8%

C/C=C(/C)C(=O)O[C@@H]1CC(C)(C)CC2C34OC(=O)[C@@]21CC[C@@]3(C)[C@]1(C)CCC2C(C)(C)C(=O)CC[C@]2(C)C1C[C@@H]4Cl (stereo partly specified)
inactive: SR leukemia 108% | RPMI-8226 leukemia 91% | OVCAR-8 ovarian 96% | OVCAR-5 ovarian 95.9% | OVCAR-4 ovarian 96.2% | SK-OV-3 ovarian 99.7% | IGROV1 ovarian 96.8% | OVCAR-3 ovarian 115% | HS 578T breast 99.8% | NCI/ADR-RES ovarian 106% | T-47D breast 99.1% | BT-549 breast 108% | MDA-MB-435 melanoma 102% | SW-620 colon 96.7% | MCF7 breast 97.6% | HCT-116 colon 86.2% | HCC-2998 colon 102% | KM12 colon 104%

COc1cc(N=Nc2ccc(O)c3ncccc23)c2ncccc2c1
inactive: RPMI-8226 leukemia 31.7% | OVCAR-8 ovarian 17.1% | OVCAR-5 ovarian 59.8% | OVCAR-4 ovarian 17.4% | SK-OV-3 ovarian 43.3% | IGROV1 ovarian 27.4% | OVCAR-3 ovarian 30.3% | HS 578T breast 33.9% | T-47D breast 20.2% | BT-549 breast 39% | MDA-MB-435 melanoma 42.4% | SW-620 colon 30.5% | MCF7 breast 27.5% | HCT-116 colon 19.4% | HCC-2998 colon 36.3% | KM12 colon 28.1%
active: SR leukemia 7.54% | NCI/ADR-RES ovarian -1.77%

CC1=CC(C)(C)NC(=S)N1c1ccc(Cl)cc1
inactive: SR leukemia 97.8% and 93% | RPMI-8226 leukemia 100% | OVCAR-8 ovarian 100% and 104% | OVCAR-5 ovarian 95% and 104% | OVCAR-4 ovarian 103% | SK-OV-3 ovarian 122% and 93.2% | IGROV1 ovarian 96.4% | OVCAR-3 ovarian 110% and 104% | HS 578T breast 102% and 113% | NCI/ADR-RES ovarian 103% and 112% | T-47D breast 92.8% and 87.2% | BT-549 breast 99.1% and 110% | MDA-MB-435 melanoma 101% and 117% | SW-620 colon 100% and 115% | MCF7 breast 101% and 97.3% | HCT-116 colon 99.6% and 89% | HCC-2998 colon 105% and 100% | KM12 colon 101% and 105%
